This note sets out measurements from the supplement of paper PMC11417369.

Whole data set: some 25,000 sequences, median “ln(normalized median fluorescence intensity)” near 9.3, cut for the highest 2% near 10. What follows is part of a selection rich in the highest values, with near analogues and random picks from the rest.

The assay concerns PF3D7_0420300 AP2 domain 1 (GST-tagged). Nature of the assay: gcPBM binding intensity (ln(normalized median fluorescence intensity)); higher = stronger DNA binding. The method, boiled down:
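After 1 h on an Agilent 4 × 180k array of primer-extended double-stranded 36-bp intergenic genomic probes and negative controls, bound GST-tagged P. falciparum DNA-binding domains were detected with Alexa488 anti-GST antibody and scanned at 488 nm. The domains had been expressed in E. coli, and binding took place in 1× PBS with 1% milk, 0.2 mg/ml BSA, 0.5% salmon testes DNA and 0.03% Triton X-100. Binding intensity is the highest Masliner-normalised natural-log median intensity across replicate spots of either probe orientation.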
As to “AAATTTGGCAAACACACACACACACCCACACCCACA [CACACA_site8095]”, the “gcPBM binding intensity (ln)” value turned out to be 10.2.
Take “AAAAAACAGACATACACACACACACGGATATTTATA [CACACA_site7570]”: the “gcPBM binding intensity (ln)” value turned out to be 10.3.
For the sequence “CATTAAACCGTGGGAGCACACACACCCACCCACCCA [CACACA_site8000]”, the “gcPBM binding intensity (ln)” value came to 9.87.
Turning to “ATAATATAAATATACACACACACATATATATATATA [CACACA_site2905]”, the “gcPBM binding intensity (ln)” value amounted to 9.91.
Regarding “AAATTTTTTAATTTTTCTCATTTAATTTAAAAATTA [GTGCAC_negctrl_site155]”, the “gcPBM binding intensity (ln)” value worked out at 8.88.
As for “AAAAAAAAAAAAAAAACACACATACACGCACGCACA [CACACA_site7569]”, the “gcPBM binding intensity (ln)” value was found to be 9.72.
Regarding “TCATATATTTATGTATGTACATATATATATAGATTA [XGTACX_site380]”, the “gcPBM binding intensity (ln)” value is 9.01.
In the case of “GGCATACACGAACACACACACACACGCACATATATA [CACACA_site6426]” it was 10.3; in that of “AAAAAGAAAAAACTTACACACATATATACACCCATG [CACACA_site8079]”, 10.1; in that of “AAAAAATAATTGAAGTGTACGTACAATGATTTTACT [XGTACX_site7663]”, 9.35.
For “TATACATACCCACCCACACACAAAAAAAAAAAAAAA [CACACA_site4632]” the value was 9.68; for “TAGATACATACACGCACACACATATATAAATAAATA [CACACA_site6157]”, 9.85; for “AAAAAAAAAAAAAAGGTGCATACTTTGAATTAATAT [GTGCAC_site9401]”, 9.2.
For “TTTCGTAAAATGAAATGTACTCAAAAGTAAATATAA [XGTACX_site214]”, the “gcPBM binding intensity (ln)” value amounted to 9.03.
In the case of “GGCCCAACTTCTTCTGACGAAAACGTAAATTGTGTG [XGTACX_negctrl_site533]” it was 9.22; in that of “TTAAACATATATTAAGCACACACAAACAAAAAAACA [CACACA_site8816]”, 9.9; in that of “AAAAAGAAAAAACTTACACACATATATACAGACATG [CACACA_site550]”, 9.93.
As to “TACATATATATAAATACACACACACCCACCTTATAA [CACACA_site9346]”, the “gcPBM binding intensity (ln)” value stood at 10.1.
In the case of “AATGAAAATAAATTAACACACAATTTTAATATTGTT [CACACA_site1306]”, the “gcPBM binding intensity (ln)” value was 9.32.
For “ACCTATATAAATTATACACACAAATATAAATATATA [CACACA_site2843]” the value was 9.66.
In the case of “TTAGATATAAAAGCATGTACTTGTATAAAATATATA [XGTACX_site8272]”, the “gcPBM binding intensity (ln)” value came out at 9.16.
As to “GAGAAATGGGGACACACACACATATTATAGATATAT [CACACA_site6829]”, the “gcPBM binding intensity (ln)” value was 10.1.
In the case of “AATATAAATAAAAACACACACAATGGTACAGATATA [CACACA_site5930]”, the “gcPBM binding intensity (ln)” value stood at 10.1.
In the case of “TATATATATAGACACACACACACATATATATATATA [CACACA_site9366]” it was 10.
Consider “AATAAAAAGAAACACACACACACACCCATATATATA [CACACA_site3589]”, for which the “gcPBM binding intensity (ln)” value turned out to be 10.2.
As to “AAAACAAACGGACACACACACATATATATATATATA [CACACA_site5924]”, the “gcPBM binding intensity (ln)” value is 9.97.
“TGATATTTTATTATTAAAATATATACATATATATAT [CACACA_negctrl_site1456]”: the “gcPBM binding intensity (ln)” value was determined as 9.26.
For “AAAAAAAAAAAACATACACACACATATATATATATA [CACACA_site8452]” the value was 9.9; for “GGTACATACAAACACACACACAAAAAAAAAAAAATA [CACACA_site1577]”, 9.91.
With “AAACATAAGAGACACACACACATATATAAATAAATA [CACACA_site7674]”, the “gcPBM binding intensity (ln)” value amounted to 10.2.
For the sequence “TATATATATATATATACACACACACTAATAAAAAAA [CACACA_site8426]”, the “gcPBM binding intensity (ln)” value was 10.
In the case of “AACATTATAGGACACACACACACATATATATATATA [CACACA_site4721]” it was 10.2.
In the case of “AATACATACGGACACACACACACATATATATATATA [CACACA_site5884]” it was 10.2.
